Results reported in PubChem BioAssay AID651965 (National Center for Advancing Translational Sciences (NCATS), 2013).
In all, about 340,000 compounds went through this assay and about 6,400 (1.9%) were called active. About 4% were inconclusive and are not listed. This is one part of a sample in which actives are shown more often than they occur. Values without a mark were called inactive. Calls follow the shape of the dose curve; as a rule, active = well fitted falling curve with a large enough effect; inconclusive = small, poorly fitted or top-dose-only effect; inactive = no such curve, though single readings can be large or run the other way.

Target: ATP-dependent Clp protease proteolytic subunit (Bacillus subtilis (strain 168)) (UniProt P80244)
Test: qHTS Assay for Activators of ClpP; also: the source files actives as falling curves though it sought activators and does not explain the sign; nearly all actives have a fitted effect of over 65% in size
Details: purified B. subtilis ClpP, FRET peptide cleavage, 20 min; series mostly up to 57.5 µM; activity change, negative = active: at the top concentration
In short: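 FRET quenching reversal measured ClpP activation: 10 microg/mL B. subtilis ClpP at pH 8 with the FRET-FV decapeptide, read at 430 nm after 320 nm excitation. The 20-min minus 0-min signal was scaled between DMSO/no-enzyme wells and ADEP (5.8 microM final).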
Potency is read from the fitted curve at half-maximal effect.

Chain of ATP-dependent Clp protease proteolytic subunit (Bacillus subtilis (strain 168)) (P80244 whole entry, looked up): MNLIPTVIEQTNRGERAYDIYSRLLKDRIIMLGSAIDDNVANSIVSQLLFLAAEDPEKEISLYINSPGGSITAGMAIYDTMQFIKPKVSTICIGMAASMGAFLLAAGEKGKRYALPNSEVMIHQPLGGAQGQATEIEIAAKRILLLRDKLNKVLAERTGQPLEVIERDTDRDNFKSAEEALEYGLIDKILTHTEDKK

Row | SMILES | activity change, negative = active | Potency
1 | CC(C)Cn1c(N)c(C(=O)NCc2cccs2)c2nc3ccccc3nc21 | – | 7.08 µM (active)
2 | Cc1cc(NCc2ccco2)n2c(nc3ccccc32)c1C#N | – | 28.2 µM (active)
3 | Cn1ncc(Br)c1C(=O)NCc1cccs1 | 2.03% | –
4 | CCn1c(=O)c2cc(C(=O)Nc3cccc(C(C)=O)c3)sc2c2ccccc21 | -5.57% | –
5 | CCc1cc(C(N)=O)c(NC(=O)c2ccc(OC)cc2)s1 | 0.183% | –
6 | COCCNC(=O)C1(C)CCCN(Cc2cccc(F)c2)C1 (configuration not stated) | 0.172% | –
7 | CCc1c(C)nc2cc(-c3cccs3)[nH]n2c1=O | – | 22.4 µM (active)
8 | NCCCNC(=S)NCCCN(Cc1ccc(Cl)cc1)c1ccc(Br)cn1 | -0.884% | –
9 | O=C(c1cc(C2CCCCN2S(=O)(=O)c2ccccc2)on1)N1CCOCC1 (configuration not stated) | -0.363% | –
10 | CCOc1ccc(NC(=O)c2ncoc2-c2ccco2)cc1 | -2.31% | –
11 | FC(F)(F)COc1nc(N2CCCCC2)nc(N2CCNCC2)n1 | 0.515% | –
12 | CN1OC[C@@H]2CN(C(=O)C(C)(C)C)[C@H](c3ccc(-n4ccnc4)cc3)C[C@@H]21 | -0.0839% | –
13 | C=CCc1c(C)nc2cc(-c3ccccc3)[nH]n2c1=O | 4.08% | –
14 | COCCCn1cc(CN2CC(N(C)C)CS2(=O)=O)nn1 (configuration not stated) | -2.45% | –
15 | c1ccc(Cc2c(-c3ccco3)nc3c4ccccc4ccn23)cc1 | 4.55% | –
16 | Cc1cccc(CN2Cc3cccc4c3[C@H](C=CC4)CC2=S)c1 | -3.52% | –
17 | O=C(/C=C/c1ccc(Cl)cc1)Nc1ccc(S(=O)(=O)Nc2ncccn2)cc1 | 1.87% | –
18 | O=C(C[C@H]1C[C@H]2c3cc(NS(=O)(=O)c4ccc(F)cc4)ccc3O[C@H]2[C@H](CO)O1)NCc1cc(F)ccc1F | -1.88% | –
19 | CCc1ccccc1OCCSc1nc(-c2cccs2)nc2cc(=O)[nH]n12 | -2.44% | –
20 | CCCS(=O)(=O)NC(=O)C1(C)CCCN(C(=O)c2cc(C)on2)C1 (configuration not stated) | -2.31% | –
21 | COc1ccc(-c2cc(C(=O)n3cnc4ccccc43)c3ccccc3n2)cc1 | – | 31.6 µM (active)
22 | CCCCNC(=O)c1ccc(-n2c(=S)[nH]c3ccccc3c2=O)cc1 | 0.235% | –
23 | Cc1cc(OCCCN2CCN(Cc3ccccc3)CC2)ccc1[N+](=O)[O-] | 2.82% | –

Row | SMILES | activity change, negative = active | Potency
24 | COc1ccc(-c2nc3cc(C)ccn3c2NC2CCCCC2)cc1SC1CCCCC1 | 3.39% | –
25 | O=C(COc1ccccc1C(=O)Nc1ccccc1)Nc1cccc(F)c1 | -3.07% | –
26 | CCOC(=O)C1Cn2c(nc3c(c2=O)C(C)(CC)Cc2ccccc2-3)S1 (configuration not stated) | – | 28.2 µM (active)
27 | Cc1ccc(-c2nn(-c3ccccc3)cc2CN(Cc2ccccc2)C(=O)CCC(=O)O)o1 | – | 22.4 µM (active)
28 | Cc1nc2ccc(NC(=O)C3CCCCC3)cc2s1 | -1.11% | –
29 | Cc1ccc2c(CN3CCN(S(=O)(=O)c4ccccc4C(F)(F)F)CC3)cc(=O)oc2c1 | -9.85% | –
30 | COC(=O)[C@]12CCCCC=C1N(CCC1=CCCCC1)C(=O)[C@H](CC(=O)NCC1CCCCC1)C2 | 0.738% | –
31 | COc1cccc(CNc2nc(NCc3ccccc3OC)nc3ccsc23)c1 | -28.5% | –
32 | CC1=C(C(=O)Nc2cc(C)ccn2)C(c2cnn(C)c2)C2=C(CC(c3ccccc3)CC2=O)N1 (configuration not stated) | – | 31.6 µM (active)
33 | Cc1nc2c(OCc3cccc(Cl)c3)cccn2c1N(C)CC1CC1 | -11.2% | –
34 | Cc1cccc(C(=O)Nc2ccccc2-c2nnn(CC(=O)Nc3ccc4c(c3)OCCO4)n2)c1 | 3.15% | –
35 | COc1ccc(-c2cn3ccc(C)cc3n2)cc1 | 4.16% | –
36 | CSCCC(C(=O)NC(C)(C)C)n1c(-c2ccccc2)nc2ccccc21 (configuration not stated) | -7.98% | –
37 | Cc1nn(CC(=O)NCC2CCCO2)c(=O)c2cc3ccccc3n12 (configuration not stated) | 3.78% | –
38 | Cc1cc(Br)cn2c(Cc3ccsc3)c(-c3ccc(C#N)cc3)nc12 | -14.1% | –
39 | Cc1ccc2[nH]c(=O)c(CN(CCCN(C)C)C(=O)Nc3cccc(Cl)c3)cc2c1 | -15.6% | –
40 | CCN(CCCNC(=O)c1cc2cc3cc(OC)ccc3nc2s1)c1ccccc1 | -0.725% | –
41 | CCOC(=O)[C@]12CCC=C1N(Cc1cccc3ccccc13)C(=O)[C@H](CC(=O)NCc1cccc(C(F)(F)F)c1)C2 | -21.3% | –
42 | Cc1c(C(=O)CN2CCOCC2)[nH]c2ccccc12 | -5.08% | –
43 | CNc1cncc(-c2ccc(NS(C)(=O)=O)cc2)n1 | 4.84% | –
44 | CN1CCN(C(=O)c2ccc(NC(=O)c3ccc(Br)o3)cc2)CC1 | 1.14% | –
45 | COC(=O)Cc1cc(=O)oc2c(C)c(O)ccc12 | – | 15.8 µM (active)
46 | CC(C)OC(=O)CC(=O)CC(O)c1cccc([N+](=O)[O-])c1 (configuration not stated) | 1.54% | –

Row | SMILES | activity change, negative = active | Potency
47 | COc1ccccc1C(=O)Nc1ccc(NC(=O)c2ccco2)c(C)c1 | 1.84% | –
48 | C=C1C=C(C)n2ncc(C(=O)Nc3ccccc3O)c2N1 | -5.9% | –
49 | CCc1nc2ccc(C(=O)NCc3ccc(OC)cc3)cn2c1N(CC)Cc1cccc(Br)c1 | -26.8% | –
50 | O=C(COc1coc(CN2CCN(c3ccccc3)CC2)cc1=O)Nc1ccccc1F | 76.5% | –
51 | CN1C(=O)c2ccc(NC(=O)C3CCCCC3)cc2C1=O | – | 31.6 µM (active)
52 | Cc1ccc(Sc2ccc(NC(=O)c3ccc(F)cc3)cc2C#N)cc1 | 4.22% | –
53 | CN1CCN(C(=O)c2ccc(-c3cc4nc(NCc5cccnc5)n(C)c(=O)c4s3)cc2)CC1 | 4.86% | –
54 | CCOC(=O)N1CCN(C(c2ccnc3ccccc23)c2nnnn2-c2c(C)cccc2C)CC1 (configuration not stated) | 1.38% | –
55 | CN(Cc1cn(Cc2ccc(C(F)(F)F)cc2)nn1)C1CN(Cc2cn(Cc3ccc(C(F)(F)F)cc3)nn2)S(=O)(=O)C1 (configuration not stated) | 2.25% | –
56 | COCCNc1nc(-n2nc(C)cc2C)nc2sc3c(c12)CCCC3 | – | 28.2 µM (active)
57 | Cc1ccc(NC(=O)Nc2nnc(-c3ccncc3)s2)cc1 | -17.4% | –
58 | Cn1c(=O)c2[nH]c(NCC3CCCO3)nc2n(-c2ccccc2)c1=O (configuration not stated) | – | 28.2 µM (active)
59 | Cc1ccc(-c2ccnc3nc(Sc4ncc(C(F)(F)F)cc4Cl)nn23)cc1 | – | 7.08 µM (active)
60 | C#CCN(C[C@@H]1[C@@H](OC(=O)NC2CC2)[C@@H](OC(=O)NC2CC2)Cn2c(=O)ccc(=O)n21)S(=O)(=O)c1ccc(C)cc1 | -0.219% | –
61 | Cn1c(Nc2ccc(F)cc2)nc2cc(-c3ccsc3)sc2c1=O | -19.8% | –
62 | CN(N)c1nc(N2CCCC2)nc(N2CCCC2)n1 | – | 31.6 µM (active)
63 | Cc1[nH]c2ccccc2c1C(=O)c1cc([C@H](NC(=O)OC(C)(C)C)C(C)C)sc1N | -1.88% | –
64 | COc1ccccc1-c1nnc(-c2ccc(F)cc2)o1 | -0.414% | –
65 | CC(=O)Oc1ccc(Cn2c(C)c(C(=O)NCc3ccc(C#N)cc3)sc2=O)cc1 | -2.06% | –
66 | COc1ccc(Cl)cc1NC(=O)C(C)N1CCc2ccccc21 (configuration not stated) | – | 28.2 µM (active)
67 | Cc1cc(NC(=O)CSc2nc3ccccc3n2CC(C)C)no1 | -2.44% | –
